From PubChem BioAssay
ATXN2 expr inh = inhibitors of ATXN2 expression; 360,000 compounds, 0.72% hits; Potency, µM (series often up to 57 µM), usual class: inhibitors; AID 1745845; HEK-293 ATXN2-luciferase reporter, luminescence, 24 h; also: nearly all actives have a fitted effect of over 55% in size
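qHTS (up to 57 uM final) was run with 24 h compound exposure of reporter cells at 37 °C. Each well was multiplexed: SteadyGlo luminescence measured ATXN2-luciferase expression after a fluorogenic Gly-Phe-AFC viability readout (25 uM final).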
S2 tox = cell viability loss in ATXN counter-screen; S2 cells (HEK-293 line with an ATXN2-luciferase reporter) viability, CellTiter-Fluor protease fluorescence, 24 h; Potency, µM (doses to about 56.7 µM), actives largely listed as cytotoxic; 400,000 compounds, 0.49% hits; also: nearly all actives have a fitted effect of over 40% in size
DRD3 agonist = agonists of human D3 dopamine receptor | P35462 | D3R DiscoveRx beta-arrestin cells, luminescence, 90 min | max activation, % | 410,000 compounds, 0.58% hits | AID 652048; in the data active = max activation above about 30%
Target sequence (P35462 whole entry, looked up): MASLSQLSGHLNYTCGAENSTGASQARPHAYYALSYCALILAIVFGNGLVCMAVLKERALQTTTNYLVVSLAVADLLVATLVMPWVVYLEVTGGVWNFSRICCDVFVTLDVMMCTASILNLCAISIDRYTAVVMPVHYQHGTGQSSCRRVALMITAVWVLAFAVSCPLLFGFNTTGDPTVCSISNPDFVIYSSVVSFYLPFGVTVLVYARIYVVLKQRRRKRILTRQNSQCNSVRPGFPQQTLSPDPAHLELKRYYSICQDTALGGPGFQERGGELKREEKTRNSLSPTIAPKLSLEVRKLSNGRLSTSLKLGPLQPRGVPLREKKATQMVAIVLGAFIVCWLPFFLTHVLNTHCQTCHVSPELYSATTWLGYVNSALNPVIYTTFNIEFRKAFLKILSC
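Cells at 1500/well, incubated overnight, then treated with pinned compounds (dopamine as control) for 90 min at 37 degrees C. DiscoveRx reagent added for 30 - 60 minutes at room temperature; luminescence read.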
DRD3 antagonist = blocks the human D3 dopamine receptor | 360,000 compounds, 2.5% hits | D3R cells, DiscoveRx beta-arrestin luminescence, antagonist mode; hits give low values | max response, negative = inhibition, % | P35462; in the data active = max response below about -50%; inconclusive = no clear call, values can overlap the other calls
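Cells expressing the human receptor were seeded at 1500 cells/well, incubated overnight at 37 degrees C in 5% CO2, then exposed to library compounds with dopamine controls for 90 minutes at 37 degrees C before luminescent detection.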
TGFb SMAD3 inh = blocks TGF-b signaling; HepG2 CAGA-GFP TGF-b/SMAD3 reporter, GFP fluorescence, 18 h; TGF-beta stimulated, 500 pg/mL final; 410,000 compounds, 1.2% hits; Potency, µM (titrated, usually from 46.1 µM), actives largely listed as inhibitors; also: nearly all actives have a fitted effect of over 65% in size
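Inhibition of TGF-beta-driven CAGA-GFP reporter expression in HEPG2 cells is measured by cellular GFP fluorescence after 18 h stimulation with 500 pg/mL recombinant TGF-beta in 1% FBS medium at 37 degrees C.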
HepG2 tox = kills HepG2 cells in TGF-b inhibitor counter-screen | AID 588856 | HepG2 CAGA-GFP viability, ATP luminescence, 18 h | 410,000 compounds, 0.76% hits | Potency, µM (highest dose often 46.1 µM), usual class: cytotoxic
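HepG2 CAGA-GFP cells (1000/well, DMEM with 1% FBS) received compound, then TGF-beta at 500 pg/mL final, and were incubated 18 hours at 37 degrees C. Viability was read by CellTiter-Glo luminescence. Media-only wells were set as complete cell-killing and DMSO as no toxicity.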
A number is an active result; – = inactive; ? = inconclusive; · = not tested or not shown. Most compounds without a hit are left out; they make up all but 4.7% or so of the library. Unless noted, calls follow the shape of the dose curve; as a rule, active = well fitted curve in the direction sought with a large enough effect; inconclusive = small, poorly fitted or top-dose-only effect, or another doubt; inactive = no such curve, though single readings can be large; an effect the other way counts as inactive or inconclusive.

SMILES	ATXN2 expr inh	S2 tox	DRD3 agonist	DRD3 antagonist	TGFb SMAD3 inh	HepG2 tox
Cc1ccc(Nc2c(-c3ccc(C)cc3)nc3ccc(C)cn23)cc1	–	–	–	·	–	–
CC(C)C(=O)N1C2CCC1CC(O)(c1ccc(F)cc1)C2 (stereo unspecified)	–	–	–	-67	–	–
O=C1c2ccccc2C(=O)N1CCC#Cc1ccc2cc(CCCO)oc(=O)c2c1	–	–	33	–	–	–
Cc1ccc(NC(=O)Cc2coc3ccc(C(C)C)cc23)cc1Cl	–	?	–	·	11µM	–
COc1cccc(-c2cnc3c(NC=O)cc(-c4ccccc4)cn23)c1	–	–	–	–	8.91µM	–
CN(C)S(=O)(=O)c1ccc(NC(=O)CSc2ncnc3ccccc23)cc1	–	?	–	–	–	–
CC(=O)N1CCc2cc(S(=O)(=O)NC(CC(C)C)C(=O)Nc3ccc(C(C)C)cc3)ccc21 (stereo unspecified)	–	–	–	·	–	–
CCOC(=O)C(=CNc1cccnc1Oc1ccc(C)c2c1CCC2)C(=O)OCC	–	–	36.9	–	–	–
O=C(CCC(=O)OCC(=O)c1ccccc1)NC1CCCCC1	–	–	–	–	?	5.6µM
N/C(=N/OC(=O)c1cccc([N+](=O)[O-])c1)c1cccc([N+](=O)[O-])c1	–	–	–	-53	–	–
CCCc1cc(=O)n2[nH]c(C)c(-c3ccccc3)c2n1	–	–	–	–	–	–
O=C(Nc1ccc(Br)cn1)c1cnn2c1NC(=C1CC1)C=C2C(F)F	·	·	·	·	–	–
CC1(Oc2ccc(Cl)cc2)CCN(Cc2ccc(-c3ccccn3)cc2)C1 (stereo unspecified)	–	?	–	-121	–	–
O=C(CC1(c2cccc(F)c2)CC(=O)N(Cc2cccnc2)C1=O)N1CCCCCCC1 (stereo unspecified)	·	–	·	·	·	·
CS(=O)(=O)c1ccc(-c2ccc3c(c2)CC(CNC(=O)C2(N4CCOCC4)CCCCC2)O3)cc1 (stereo unspecified)	·	–	·	·	·	·
O=C1c2cccc3c([N+](=O)[O-])ccc(c23)C(=O)N1c1ccc(Cl)cn1	?	·	–	?	–	–
CCOC(=O)c1ccccc1NC(=O)CSc1nnc(Cc2cccn2C)n1-c1ccc(C)cc1	–	–	39	–	–	–
OC(COc1cccc2ccccc12)CN1CCCC1 (stereo unspecified)	–	–	–	–	–	–
COc1cc([N+](=O)[O-])cc(/C=N/NC(=O)C(C)Nc2cccc3ccccc23)c1O (stereo unspecified)	20µM	?	–	-84.2	?	–
CC(C)(C)c1ccc(-c2nc(SCCOc3ccc(Cl)cc3)n3[nH]c(=O)cc3n2)cc1	–	–	–	·	–	–
COc1ccc(O)c(-c2[nH]ncc2C(=O)c2ccccc2)c1	–	–	–	-57	–	–
COc1ccccc1NC(=S)N(CCN1CCCCCC1)Cc1cccs1	–	–	–	-58	–	–
COc1ccc(C(=O)NCCc2csc(-c3ccc(Cl)cc3)n2)c(OC)c1	?	?	–	·	?	–
CCC1CCc2sc(C(=O)NC3CCN(Cc4ccccc4)CC3)cc2C1 (stereo unspecified)	?	?	–	-72	–	–
Cc1cc2ccccc2cn1	·	·	·	·	–	–
COC(=O)c1cc(O)c(O)c(O)c1	–	–	35	–	–	–
CCOc1ccc(Br)cc1C1C(C(=O)OC)=C(C)NC2=C1C(=O)c1ccccc12 (stereo unspecified)	–	–	–	·	–	–
COc1ccc(NC(=O)C(=O)NCC(c2ccco2)N2CCc3ccccc3C2)cc1OC (stereo unspecified)	–	–	–	–	2.5µM	–
